Among all 310,000 compounds or so, about 14,000 (4.5%) showed an effect of 50% or more. Effects have a minus sign here. The sample holds strong results, similar compounds and a random draw of the others, so the mix is not that of the screen.
target: human ether-à-go-go-related gene (hERG) potassium channel (human, UniProt Q12809); experiment: primary screen, population patch clamp on CHO cells stably expressing hERG; higher = less effect of the substance
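Also: peak tail current of the secondary pulse compared with the same well before compound.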

Chain of human ether-à-go-go-related gene (hERG) potassium channel (Q12809 whole entry, looked up): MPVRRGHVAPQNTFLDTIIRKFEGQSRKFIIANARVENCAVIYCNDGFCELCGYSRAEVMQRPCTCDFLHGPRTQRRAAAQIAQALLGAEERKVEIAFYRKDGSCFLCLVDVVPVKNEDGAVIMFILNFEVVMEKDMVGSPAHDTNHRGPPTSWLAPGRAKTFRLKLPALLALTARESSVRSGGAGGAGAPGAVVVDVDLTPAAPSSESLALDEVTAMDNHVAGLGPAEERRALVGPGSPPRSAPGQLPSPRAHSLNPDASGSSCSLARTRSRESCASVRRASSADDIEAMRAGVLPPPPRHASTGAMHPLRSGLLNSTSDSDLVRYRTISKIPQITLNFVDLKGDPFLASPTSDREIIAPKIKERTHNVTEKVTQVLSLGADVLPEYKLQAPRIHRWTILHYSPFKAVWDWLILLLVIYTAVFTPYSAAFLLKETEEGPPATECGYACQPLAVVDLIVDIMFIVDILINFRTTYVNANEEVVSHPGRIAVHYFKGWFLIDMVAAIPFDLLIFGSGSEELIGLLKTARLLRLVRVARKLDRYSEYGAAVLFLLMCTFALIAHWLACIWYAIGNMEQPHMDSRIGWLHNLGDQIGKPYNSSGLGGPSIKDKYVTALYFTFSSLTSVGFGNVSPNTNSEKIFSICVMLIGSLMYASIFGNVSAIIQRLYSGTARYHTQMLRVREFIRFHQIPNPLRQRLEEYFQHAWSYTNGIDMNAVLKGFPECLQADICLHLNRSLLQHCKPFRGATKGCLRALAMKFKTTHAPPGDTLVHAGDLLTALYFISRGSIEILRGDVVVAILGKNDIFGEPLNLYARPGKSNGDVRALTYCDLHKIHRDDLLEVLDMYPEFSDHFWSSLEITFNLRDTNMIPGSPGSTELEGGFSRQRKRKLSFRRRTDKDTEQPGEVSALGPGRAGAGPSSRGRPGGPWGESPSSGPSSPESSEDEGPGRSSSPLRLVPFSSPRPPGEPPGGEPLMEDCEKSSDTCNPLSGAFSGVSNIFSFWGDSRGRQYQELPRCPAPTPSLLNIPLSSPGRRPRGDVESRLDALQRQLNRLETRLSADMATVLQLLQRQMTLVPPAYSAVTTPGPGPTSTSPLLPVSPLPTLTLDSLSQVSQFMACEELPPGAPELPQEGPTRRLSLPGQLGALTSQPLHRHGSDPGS

Compound | hERG current change (%, negative = inhibition) at 10uM
COc1ccc(Cl)cc1NC(=O)CN(C)C(=O)c1cc2c(F)cccc2s1 | -6.32%
N#Cc1ccccc1OCCCNC1CCCC1.O=C(O)C(=O)O | -11.5%
OCC1(CCc2ccccc2)CCN(Cc2cnc(N3CCCC3)s2)CC1 | -70.3%
Cc1ccc(NC(=O)COC(=O)Cc2c[nH]c3ccccc23)cc1C | -7.15%
Cc1cc(N2CCN(C/C=C/c3ccccc3)CC2)n2ncnc2n1 | -71.5%
c1coc(CN=C2NC(=NCc3ccco3)c3ccccc32)c1 | -66.4%
COc1ccc(Cl)cc1S(=O)(=O)N(C)CC(=O)NCc1ccccn1 | 17.8%
Cc1ccc(C(=O)/C=C/NCc2ccc(F)cc2)cc1 | -9.71%
COc1ccc(NCc2nn(CC(=O)c3ccc(Br)cc3)c3[n+]2CCCCC3)cc1.[Br-] | 10.1%
O=C(c1ccc2c3c(cccc13)CC2)C1CCCN(Cc2ccncc2)C1 (stereo not drawn) | -51.5%
Cc1noc(C)c1C(=O)Nc1nc(-c2ccccc2Cl)cs1 | -0.869%
CCOc1cc(C(=O)NN2CCOCC2)cc(OCC)c1OCC | 35.2%
Cc1c(NC(=O)COC(=O)c2ccc(Br)o2)c(=O)n(-c2ccccc2)n1C | 13.8%
CC(=O)c1ccc(-n2nnnc2SCC(=O)Nc2cccc(NC(=O)c3ccco3)c2)cc1 | 6.89%
Cc1ccc(S(=O)(=O)NC(=NCC(=O)O)c2ccccc2)cc1 | 2.94%
O=C(Nc1ccc(F)cc1)c1ccc2c(=O)n3c(nc2c1)CCCCC3 | -51.8%
COc1ccc(CNC(=O)Cn2nnc(-c3ccc(NC(=O)C4CCCCC4)cc3)n2)cc1 | 14%
NC(=O)CC(NC(=O)c1cccc(Br)c1)c1ccc(N2CCN(c3ccc(F)cc3)CC2)c([N+](=O)[O-])c1 (stereo not drawn) | -2.08%
CC1CCN(c2oc(-c3ccco3)nc2S(=O)(=O)c2ccccc2)CC1 | -6.14%

Compound | hERG current change (%, negative = inhibition) at 10uM
COC(=O)Cc1ccc(NC(=S)NCc2ccc(OC)cc2)cc1 | -18.2%
CC(=O)Cc1ccccc1OC(=O)c1ccco1 | 23.6%
O=C1CCC(=O)N1CCC(c1ccc(F)cc1)c1ccco1 (stereo not drawn) | 4.27%
Cc1ccccc1Nc1cc(C(=O)NCc2ccco2)c2ccccc2n1 | 20.3%
COc1cc(C(=O)OC(C)C(=O)Nc2ccc3c(c2)OCO3)ccc1OCc1c(C)noc1C (stereo not drawn) | 15.8%
CCOc1cccc(-c2c(C(=O)N/N=C/c3cccnc3)nnn2-c2nonc2N)c1 | -54%
C=CCc1ccccc1OCC(O)CN(C(C)C)C(C)C.Cl (stereo not drawn) | -59.2%
Cc1cccc(NC(=O)CS(=O)(=O)Cc2ccccc2)n1 | 2.58%
CC1CCc2cc(F)cc3c(O)c(C(=O)NCCN(C)C)c(=O)n1c23.Cl (stereo not drawn) | -1%
C/C(=C\c1ccc(Cl)cc1)C(=O)c1c(C)cc(C)[nH]c1=O | 9.59%
COc1ccc(CC2(CO)CCN(S(=O)(=O)N(C)C)CC2)cc1 | 9.82%
CCOc1cc(/C=N\Nc2ncc(F)c(N3CCOCC3)n2)ccc1Oc1nc(Cl)ncc1F | -51.8%
COc1ccc(N2CCN(C(=O)COC(=O)CCOc3ccc(C)cc3)CC2)cc1 | 9.09%
N#Cc1ccc(OCC(=O)N2CCN(S(=O)(=O)c3ccc(Cl)s3)CC2)cc1 | -69.5%
CC(Oc1ccc(Cl)cc1Cl)C(=O)OCC(=O)c1c(N)n(C)c(=O)n(C)c1=O (stereo not drawn) | -71.2%
O=C(CC(SCCO)c1ccc2c(c1)OCO2)c1cccs1 (stereo not drawn) | -16.7%
CCCc1c(O)nc(SCc2ccccc2)[nH]c1=O | 0.68%
COc1ccc(CC[NH+](C)CCCN2CC(c3ccccc3)CC2=O)cc1OC.O=C([O-])C(=O)[O-] (stereo not drawn) | -71.1%
C=CCc1ccc(OCC(O)COCC)c(OC)c1 (stereo not drawn) | -3.56%

Compound | hERG current change (%, negative = inhibition) at 10uM
Cc1ccc(CNC(=O)C2CCN(C(=O)Nc3ccccc3)CC2)cc1 | -16.3%
O=C(O)Cn1c(=O)c2c(c3ccccc31)CCC2 | 11.9%
COc1ccc(S(=O)(=O)NCC2CCCN(C(=O)CCSC)C2)cc1 (stereo not drawn) | 18%
Cc1cc2nc(C3CCN(Cc4nnnn4Cc4ccccc4)CC3)[nH]c2cc1C | -52.3%
CC(C)c1ccc(S(=O)(=O)N2CCN(C(C)C(=O)NC3CCCC3)CC2)cc1 (stereo not drawn) | -75.5%
Cl.Oc1ccc(Nc2ncnc3c2oc2ccccc23)cc1 | -4.8%
NNc1nc2sc3c(c2c(=O)[nH]1)CCc1ccccc1-3 | 7.46%
COc1cc2nc(N3CCN(C(=O)[C@H]4COc5ccccc5O4)CC3)nc(N)c2cc1OC | -37.7%
O=C(NCCCN1CCOCC1)c1cc(-c2ccc(F)cc2)nc2ccccc12 | -27.5%
CN(C)C1=NC[C@H](Cc2ccccc2)N1CC1CCCCCC1 | -27.8%
O=C1CN(CC(=O)Nc2ccc(SC(F)F)cc2)CCN1 | -32.6%
Cc1ccc(-c2n[nH]c(=S)n2/N=C/c2ccc(C(=O)O)cc2)cc1 | 3.02%
O=C(c1ccc(CS(=O)(=O)c2ccc(Br)cc2)o1)N1CCN(c2ccccn2)CC1 | -36%
Cc1c(C)c2cc(Cl)c(O)c(CN3CCCC(C)C3)c2oc1=O (stereo not drawn) | 8.5%
O=C(CCC1N=C2c3ccccc3N=C(SCC(=O)NCc3ccco3)N2C1=O)NCc1ccco1 (stereo not drawn) | 12.7%
CCOC(=O)c1cc(=O)[nH]c2ccccc12 | 19%
COc1ccc2cc(-c3cc(C(=O)OCC(=O)NC4CCS(=O)(=O)C4)c4ccccc4n3)ccc2c1 (stereo not drawn) | 16.1%
Cc1csc(=O)n1CC(=O)OCc1nnc(-c2ccc(Cl)cc2)o1 | -2.32%
CC(=O)c1cc(C#N)c(SCc2ccc([N+](=O)[O-])cc2)nc1C | 17.7%

— article PMC4336329 (PLoS ONE, 2015)
